The structures appear in SMILES notation. Records with an inconclusive call do not appear. Where a call stands in place of a potency, no number is given. Activity calls are given as the source filed them. Calls come from the whole dose curve; as a rule, active = well fitted cell-killing curve with a large enough effect in the repeat runs; inconclusive = weak or mixed curves, or effect the other way; inactive = flat fitted curve, though single readings scatter.

Potency data for 40 compounds are collected here from PubChem BioAssay (Tox21).
Potency is the fitted concentration of half-maximal effect.

The nature of the assay: qHTS assay to identify small molecule antagonists of the androgen receptor (AR) signaling pathway using the MDA cell line in the presence of 0.5 nM R1881 - cell viability counter screen (AID 1259242). Note: nearly all actives have a fitted effect of over 45% in size. The settings on record: MDA-kb2 viability, CellTiter-Fluor protease fluorescence, 16 h; series mostly up to 92.4 µM. From the text: U.S. Tox21 Program National Center for Advancing Translational Sciences [NCATS] NIH Chemical Genomics Center [NCGC] U.S. Environmental Protection Agency [EPA] National Institutes of Environmental Health Sciences [NIEHS] National Toxicology Program [NTP] U.S. Food and Drug Administration [FDA] Tox21 Assay Overview: Androgen receptor (AR) is an important member of the nuclear receptor family. Its signaling plays a critical role in AR-dependent prostate cancer and other androgen related diseases. Considerable attention has been given in the past decades to develop methods to study and screen for the environmental chemicals that have the potential to interfere with metabolic homeostasis, reproduction, developmental and behavioral functions. Therefore AR binding assay for screening androgen antagonists can be used to identify potential endocrine disruptors. MDA-kb2 cells (from ATCC, deposited by Wilson et al.) were used to screen for AR inhibitors against Tox21 compound libraries. These cells are human breast carcinoma cells that were stably transfected with a luciferase reporter gene under control of the MMTV promoter that contains response elements for both androgen receptor (AR) and glucocorticoid receptor (GR). The current screening for identification of AR inhibitors against Tox21 libraries used lower concentration of (0.5 nM) R1881 as a stimulator. The cytotoxicity of the Tox21 compound libraries against MDA-kb2 cell line was tested by measuring live-cell protease activity using CellTiter-Fluor assay in the same wells.
Tox21 Assay Protocol Summary: MDA-kb2 cells (cells cultured without CO2) were dispensed at 3,000 cells/well in 4 uL of culture medium into white wall/solid-bottom 1536-well plates (Corning Life Sciences, Corning, NY) using a Multidrop Combi (ThermoFisher Scientific, Waltham, MA) dispenser. After the assay plates were incubated at a 37C and 0% CO2 for 5 hr, 23 nL of compounds dissolved in DMSO, positive controls or DMSO only was transferred to the assay plate by a Pintool station (Kalypsys, San Diego, CA). The transfer of compounds was followed by the addition of 1 uL of 0.5 nM (final concentration) agonist (R1881)/culture medium using a Flying Reagent Dispenser (FRD, Aurora Discovery, San Diego, CA). The plates were incubated at 37C and 0% CO2 for 16 hr. For cytotoxicity assay, 1 uL of CellTiter-Fluor reagent (Promega Corporation, Madison, WI) was added to each well using the FRD and after 30 min incubation at 37C and 0% CO2, The fluorescence intensity was measured using ViewLux plate reader (PerkinElmer, Shelton, CT).
On to `C=C(C#N)CCC#N`, for which the Potency entry is “inactive”.

Turning to `COc1nn(CSP(=S)(OC)OC)c(=O)s1`, the Potency entry is “inactive”.

`O=C(NC(=O)c1c(F)cccc1F)Nc1cc(Cl)c(Oc2ncc(C(F)(F)F)cc2Cl)c(Cl)c1`: the Potency entry is “inactive”. Take `Brc1ccc(Oc2ccccc2)cc1`: the Potency entry is “inactive”.

On to `CCCCCC[N+](=O)[O-]`, for which the Potency entry is “inactive”. Turning to `COC(=O)c1cncn1C(C)c1ccccc1` (stereo not given), the Potency entry was “inactive”. The value for `CCC(COC(=O)c1cc(OC)c(OC)c(OC)c1)(c1ccccc1)N(C)C` (stereo not given) was “inactive”; that for `COP(=S)(Oc1cc(Cl)c(Br)cc1Cl)c1ccccc1` (stereo not given) was “inactive”; that for `CC(C)(C)C(O)C(Oc1ccc(Cl)cc1)n1cncn1` (stereo not given) was “inactive”. Turning to `CC(Cl)C(C)Cl` (stereo not given), the Potency entry was “inactive”. Consider `O=C(C(Cl)(Cl)Cl)C(Cl)(Cl)Cl`, for which the Potency result is “inactive”. The value for `CCC(Cl)CCl` (stereo not given) was “inactive”; that for `CCCCC(O)(Cn1cncn1)c1ccc(Cl)cc1Cl` (stereo not given) was “inactive”; that for `BrCC(Br)C1CCC(Br)C(Br)C1` (stereo not given) was “inactive”. The same measure for `Brc1ccccc1`: “inactive”. The same measure for `C[N+](C)(C)CCCl`: “inactive”.

Regarding `O=[Se]=O`, the Potency is 12.1 µM (active). The value for `ClP(Cl)(Cl)(Cl)Cl` was “inactive”; that for `C=CCCl` was “inactive”. `O=C(CBr)OCc1ccccc1`: the Potency result is “inactive”. Regarding `C=CC(=O)OCCCCO`, the Potency result is “inactive”. With `Cc1ccccc1C(=O)Nc1cccc(OC(C)C)c1`, the Potency entry is “inactive”. The value for `C(=NC1CCCCC1)=NC1CCCCC1` was 8.69 µM (active); that for `CC(=O)NC1CCSC1=O` (stereo not given) was “inactive”; that for `CCO[C@H]1O[C@@H]2OC3(C)CC[C@H]4[C@H](C)CC[C@@H]([C@H]1C)[C@@]24OO3` was “inactive”.

As for `CCOC(=O)[C@]1(c2ccccc2)Oc2ccccc2[C@@H]1N`, the Potency entry is “inactive”. The value for `COc1cc(Cl)c(OC)cc1Cl` was “inactive”; that for `CCCCCCCCOC(=O)c1ccc(C(=O)OCCCCCCCC)c(C(=O)OCCCCCCCC)c1` was “inactive”; that for `COP(=S)(OC)Oc1cc(Cl)c(I)cc1Cl` was “inactive”. Take `NC(=O)C(Cl)(Cl)Cl`: the Potency result was “inactive”. Turning to `OC(c1ccc(Cl)cc1)(c1ccc(Cl)cc1)c1cccnc1`, the Potency result is “inactive”. The same measure for `Oc1ccc(Cl)c(Cl)c1Cl`: “inactive”; for `COC(N)=O`: “inactive”. Turning to `CC1(C)CCC(Cc2ccc(Cl)cc2)C1(O)Cn1cncn1` (stereo not given), the Potency result was “inactive”. On to `CC(C)N(CCC(C(N)=O)(c1ccccc1)c1ccccn1)C(C)C` (stereo not given), for which the Potency result is “inactive”. The value for `II` was “inactive”. In the case of `N#CCc1ccccc1`, the Potency result was “inactive”. In the case of `ClCCCCBr`, the Potency entry was “inactive”. The same measure for `O=C(O)C(F)(F)C(F)(F)C(F)(F)C(F)(F)C(F)(F)C(F)(F)C(F)(F)C(F)(F)C(F)(F)F`: “inactive”; for `OCCCBr`: “inactive”.
